Assay outcomes as filed in PubChem BioAssay.
Compounds with a hit are over-represented: about 3.1% of the library has one in this group of screens.
Rin1-Abl PPI inh = inhibitors of human Rin1-Abl protein interaction. AID 588664. inhibition, % at 7.35 µM. 360,000 tested, 0.4% active. P00519+Q13671. TR-FRET Rin1/Abl binding, biochemical; in the data active = inhibition above about 5%, passing the limit was not always enough
pPAFAH FP inh = pPAFAH (human) enzyme inhibition; recombinant pPAFAH, FP-rhodamine probe fluorescence polarization; inhibition, % at 3.39 µM; 330,000 tested, 1.5% active; AID 463082;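 active = inhibition above the mean inhibition across the screen plus 3 SD, cut at about 25% in these data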;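 also: inhibitors block binding of the rhodamine activity-based probe so polarization drops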
PAFAH1B3 FP inh = PAFAH1B3 (human) inhibition. Q15102. recombinant PAFAH1B3, FP-rhodamine probe, fluorescence polarization. inhibition, % at 3.39 µM. 340,000 tested, 0.28% active;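 active = inhibition above the screen-wide average of all tested compounds plus 3 SD, cut at about 25% in these data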
PAFAH2 FP inh = inhibitors of human PAFAH2; recombinant PAFAH2, FP-rhodamine activity probe, fluorescence polarization; inhibition, % at 3.39 µM; 340,000 tested, 0.99% active;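 active = inhibition above the mean over all tested compounds plus 3 SD, cut at about 30% in these data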;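 also: inhibitors block probe labeling of enzyme so polarization drops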
eLon inh = inhibits E. coli Lon protease; 360,000 tested, 0.42% active; purified E. coli Lon protease, fluorescence polarization; inhibition, % at 7.94 µM; P0A9M0; in the data active = inhibition above about 13%, passing the limit was not always enough
PAFAH1B2 FP inh = inhibitors of human PAFAH1B2. P68402. recombinant PAFAH1B2, FP-rhodamine activity probe, fluorescence polarization. 340,000 tested, 1.2% active. inhibition, % at 3.39 µM. AID 492953;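 active = inhibition above the mean of all tested compounds plus 3 SD, cut at about 24% in these data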
Target sequence (P68402 whole entry, looked up): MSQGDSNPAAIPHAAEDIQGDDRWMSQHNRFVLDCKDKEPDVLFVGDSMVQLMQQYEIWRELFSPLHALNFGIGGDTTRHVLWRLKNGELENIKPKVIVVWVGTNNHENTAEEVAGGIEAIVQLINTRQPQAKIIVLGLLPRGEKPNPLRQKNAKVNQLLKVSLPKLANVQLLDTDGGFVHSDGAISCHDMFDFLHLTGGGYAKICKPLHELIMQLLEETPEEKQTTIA
PAFAH2 confirm = confirmation of human PAFAH2 inhibitors | shares compounds with PAFAH2 FP inh | recombinant PAFAH2, FP-rhodamine activity probe, fluorescence polarization | inhibition, % at 3.39 µM | 2,300 tested, 65% active | AID 493030;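 active = mean inhibition over three repeats above a set limit taken from the earlier primary screen, cut at about 30% in these data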;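 also: inhibitor blocks binding of rhodamine activity probe so polarization falls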
Numbers stand for hits; n = inactive; x = no result shown; ! = a repeat was not active.

SMILES	Rin1-Abl PPI inh	pPAFAH FP inh	PAFAH1B3 FP inh	PAFAH2 FP inh	eLon inh	PAFAH1B2 FP inh	PAFAH2 confirm
O=C(OCc1nnc(-c2ccccc2)o1)c1ccc(CO)cc1	n	n	n	55	n	n	56
CCN(CC)S(=O)(=O)c1ccc2c(c1)nc(CCC(=O)Nc1ccc3c(c1)OCO3)n2C	n	n	n	n	n	n	x
Cc1ccc(C(=O)OCC(=O)NCc2cccs2)cc1C	n	n	n	54	n	n	51
O=C(COC(=O)/C=C/c1ccc(Cl)cc1)NC1CC1	n	n	n	52	n	n	34
CC(=C\c1ccccc1)/C=C1/SC(=S)N(C(C(=O)O)C(C)C)C1=O (configuration not stated)	n	x	n	n	n	n	x
COc1ccc(CCC(=O)OCC(=O)Nc2ccc(OC)c(OC)c2)cc1OC	n	n	n	n	n	n	x
CCCNc1c(NC(=O)c2ccc3c(c2)OCO3)c(=O)oc2ccccc12	n	n	n	n	n	n	x
COc1cc2c(cc1OC)-c1cc(N3CCc4ccccc43)nc(=O)n1CC2	n	n	n	52.6	n	n	40.6
Cc1ccc(C(=O)OCc2nnc(-c3ccccc3)o2)cc1S(=O)(=O)N1CCOCC1	n	n	n	61	n	n	47
CC1=NN(C(N)=S)C(=O)C1N=Nc1ccc(C)c(Br)c1 (configuration not stated)	n	n	n	41.6	n	n	32.7
O=[N+]([O-])c1ccc(NN=Cc2cccc3ccccc23)nc1	n	x	n	n	n	n	x
C=CCn1c(SCC(=O)N(C)C2CCCCC2)nnc1C1CC1	n	n	n	34	n	n	n
CCN(CC)S(=O)(=O)c1ccc2c(c1)nc(CCC(=O)OCC(=O)Nc1cc(OC)cc(OC)c1)n2C	n	n	n	52	n	n	36
CN(C)C(=S)Nc1cccc(-c2n[nH]c(=S)o2)c1	n	n	n	n	n	n	x
CC1CCCC(C)N1/N=C/c1ccc(N(C)C)cc1 (configuration not stated)	n	n	n	38	n	n	n
COc1cc(/C=C/C(=O)OCC(=O)Nc2ccccc2Cl)cc(OC)c1OC	n	n	n	n	n	n	x
Cc1ccc(N(C(=O)c2csnn2)C(C(=O)NC2CCCCC2)c2ccco2)cc1 (configuration not stated)	n	n	n	n	n	n	x
Cc1ccc(NC(=O)COC(=O)/C=C/c2cccs2)c(C)c1	n	n	n	55.6	n	n	41.6
CS/C(N)=N/N=C/c1cc(Br)cc(Br)c1O	n	n	n	63	n	n	43
O=C(CNC(=S)N(CCCN1CCOCC1)Cc1cccs1)NCc1ccccc1Cl	n	n	n	47	n	n	31
C/C(N)=C(/C#N)C(=O)CSc1nnc(Nc2c(C)cccc2C)s1	n	n	n	32!	n	n	n
O=C(ON=C1CCSCC1)c1ccccc1	n	n	n	78	n	n	76
COc1ccccc1C/C(N)=N/OC(=O)/C=C/c1ccccc1	n	n	n	69	n	n	72
O=C(O)CCCC(=O)Nc1ccc(Br)cc1	n	n	n	n	n	n	x
O=c1cc(-c2ccccc2)[nH]n1-c1nc2ccccc2s1	n	n	n	42	n	n	47
O=C(COC(=O)c1ccc(CNS(=O)(=O)c2ccc(F)c(Cl)c2)cc1)NCC1CCCCC1	n	n	n	59	n	n	66
Cc1nc(C)c(C(=O)OCC(=O)Nc2cccc(C)c2C)s1	n	n	n	66	n	n	51
COCCNc1nc(NCCN2CCNC2=O)c2sc(-c3ccccc3)cc2n1	n	x	x	x	n	x	x
COc1ccc(-c2nc(-c3ccccc3)c(-c3cc([N+](=O)[O-])ccc3C)[nH]2)cc1O	n	n	n	n	n	n	x
O=C(CSc1nc2c(oc3ccccc32)c(=O)n1CC1CCCO1)NCc1ccccc1 (configuration not stated)	n	n	n	n	n	n	x
